Source: PubChem BioAssay
“And” between values parts separate entries of the source, which are not always exact repeats. Equal values may be shown once. Results filed as inconclusive are left out. For some of these results: Entries with a potency or affinity are not part of this list. The source holds several records for some structures; these can differ, active in one and inactive in another. The source made the active and inactive calls. Unless noted, no rule for the calls is given here.

Legend:
[1] = P. berghei load reduction in hepatocytes – cell-based, HepG2, luciferase luminescence, HepG2 viability, primary screen (AID 624349; in the data active = parasite load remaining mostly below about 12%, no sharp cut-off; inactive = mostly above about 10%;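 also: 100% = mean of DMSO negative control wells on the same plate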); settings: P. berghei liver stage in HepG2, luciferase luminescence, concentration not given here; parasite load remaining: stronger effect = lower value; viability: measured here: HepG2 viability without parasites
[2] = signal quenchers or enhancers, Cy5 substrate/SSB – biochemical, NIH Clinical Collection, E. coli SSB, artefact control for HCV NS3 helicase inhibitor project (AID 743268); settings: Cy5-oligo bound E. coli SSB, fluorescence interference
[3] = system: Hepatitis C virus NS3 helicase; assay: blockers of NS3h binding to DNA – biochemical, fluorescence polarization, NIH Clinical Collection, primary screen (AID 743270); settings: NS3 helicase binding to Cy5-dT15 DNA, stronger effect = higher value, concentration not given here
[4] = target: Single-stranded DNA-binding protein (Escherichia coli (strain K12)) (UniProt P0AGE0); assay: SSB-ssDNA binding inhibitors – biochemical, fluorescence polarization, NIH Clinical Collection, counter-screen for HCV NS3 helicase inhibitor project (AID 743271; in the data active = inhibition above about 28%); settings: E. coli SSB-DNA binding, stronger effect = higher value, concentration not given here
[5] = compounds distorting NS3 helicase fluorescence signal – biochemical, NIH Clinical Collection, artefact control for HCV NS3 helicase inhibitor project (AID 743272); settings: fluorescence interference counterscreen, HCV NS3 helicase assay; stronger effect = lower value;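 also: HCV NS3 helicase with a Cy5 labelled single stranded DNA probe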
[6] = system: Neuropilin-2 / VEGF-C interaction (human); assay: small molecules blocking Neuropilin-2/VEGF-C interaction – biochemical, microplate binding format, z-score (AID 743281); settings: microplate NRP2/VEGF-C binding assay; stronger effect = lower value
[7] = modulation of C. elegans fzo-1 (AID 1259413);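 also: fzo-1 mutant C. elegans worms in liquid wells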; settings: C. elegans fzo-1 modulator screen, mean read-out; stronger effect = higher value
[8] = system: Aerobactin synthetase IucA (Klebsiella pneumoniae); assay: inhibition of K. pneumoniae IucA enzyme – biochemical, Tocris library, absorbance (AID 1345561); settings: purified IucA enzyme assay, absorbance (OD) read-out; stronger effect = lower value;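 tested at 8 µM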;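 also: 100% = enzyme without compound and 0% = no enzyme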
[9] = viability loss with induced miR-34 in A549 – imaging, A549 dox-inducible miR-34, nuclei and caspase counts, primary screen (AID 1347080;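 active = compounds whose cell count with miR-34 switched on is under 0.7 times the count with it off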); settings: A549 miR-34 inducible, Hoechst nuclei count, 48 h
[10] = galactose survival enhancers in mitochondrial complex I cybrids – cell-based, galactose medium, ATP luminescence, primary screen (AID 1645843;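 active = z-score of at least 1.8 in each of two replicates, scored against plate mean and spread of sample wells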;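 also: positive z means more ATP and so rescue of galactose-driven cybrid death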); settings: complex I mutant cybrid cells, 72 h, stronger effect = higher value
F380Y = assay: BK channel mutant inhibitors and activators – cell-based, U2OS BacMam, thallium flux, beta subunits, selectivity assay, profiling panel (AID 1259406;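 active = thallium flux through the channel raised or lowered by more than 3 SD from vehicle-only wells, actives on both sides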;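 also: initial slope of Thallos dye fluorescence rise after thallium is added; log ratio against the mean of 0.3% DMSO vehicle wells on the same plate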); settings: U2OS BacMam BK variants, at 30 µM
F380Y/beta1 = assay: as above; settings: U2OS BacMam BK variants, at 30 µM
F380Y/beta2Delta = assay: as above; settings: U2OS BacMam BK variants, at 30 µM
F380Y/beta4 = assay: as above; settings: U2OS BacMam BK variants, at 30 µM
[11] = target: Calcium-activated potassium channel subunit alpha-1 (Homo sapiens) + Leucine-rich repeat-containing protein 26 (Homo sapiens) (UniProt Q12791+Q2I0M4); assay: as above; settings: U2OS BacMam BK variants, F380Y/Slo1WT/gamma1, at 30 µM
R275C = assay: as above; settings: U2OS BacMam BK variants, at 30 µM
R275C/beta1 = assay: as above; settings: U2OS BacMam BK variants, at 30 µM
R275C/beta2Delta = assay: as above; settings: U2OS BacMam BK variants, at 30 µM
R275C/beta4 = assay: as above; settings: U2OS BacMam BK variants, at 30 µM
R275C/Slo1WT/beta2 = assay: as above; settings: U2OS BacMam BK variants, at 30 µM
[12] = antimalarial activity against Dd2 strain (AID 2302;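 active = growth inhibition above 50% at the single 2 µM test dose, taken to imply half-maximal potency below 2 µM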;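 also: 0% = DMSO untreated growth and 100% = chloroquine plus artemisinin killed control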); settings: P. falciparum Dd2 in RBCs, LDH growth readout, 72 h; at 2 µM; stronger effect = higher value
[13] = human hepatoma cell viability loss – ATP luminescence, cytotoxicity control for P. falciparum antimalarial project, primary screen (AID 2303;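 active = inhibition above 50%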;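 also: 0% = DMSO wells and 100% = digitonin-killed cells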); settings: HepG2 viability, 24-48 h, at 10 µM, stronger effect = higher value
[14] = target: L-lactate dehydrogenase (Plasmodium falciparum (isolate CDC / Honduras)) (UniProt Q27743); assay: PfLDH activity inhibition – cell lysate, 3D7 strain, counter-screen for P. falciparum growth inhibition project (AID 2304);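 also: 0% = vehicle and 100% = reference inhibitor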; settings: P. falciparum 3D7 crude extract, LDH APAD/NBT absorbance; at 2 µM; stronger effect = higher value
[15] = inhibition of 3D7 malaria parasite growth – strain 3D7 (AID 2306);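 also: 0% = DMSO wells and 100% = chloroquine plus artemisinin control wells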; settings: P. falciparum 3D7 erythrocytic growth, LDH absorbance, 72 h; at 2 µM; stronger effect = higher value
[16] = target: Calcium-dependent protein kinase 1 (Plasmodium falciparum (isolate 3D7)) (UniProt P62344); assay: PfCDPK1 kinase inhibitors, biochemical, TCAMS library (AID 1159585; cut-off not given, nearly all actives have IC50 up to about 0.98 µM;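 also: inhibitors leave more ATP so luminescence rises with inhibition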); settings: recombinant PfCDPK1, Kinase-Glo ATP depletion luminescence
[17] = target: Plasmodium falciparum protein kinase 6 (PK6, PF3D7_1337100) (UniProt Q8IDW1); assay: PfPK6 kinase inhibitors, biochemical, TCAMS library (AID 1159586); settings: recombinant PfPK6, Kinase-Glo ATP depletion luminescence
[18] = target: Protein kinase 7 (PK7), Plasmodium falciparum 3D7 (PF3D7_0213400) (UniProt Q7YTF7); assay: inhibition of Plasmodium PK7 catalytic activity – biochemical, TCAMS antimalarial set, Kinase-Glo luminescence (AID 1159587); settings: recombinant PfPK7, Kinase-Glo ATP depletion luminescence
[19] = target: Calcium-dependent protein kinase 4 (Plasmodium falciparum (isolate 3D7)) (UniProt Q8IBS5); assay: PfCDPK4 kinase inhibitors, biochemical, TCAMS library (AID 1159588; cut-off not given, nearly all actives have IC50 up to about 0.91 µM); settings: recombinant PfCDPK4, Kinase-Glo ATP depletion luminescence
[20] = system: Hepatitis C virus NS3 helicase; assay: blockers of NS3h binding to ssDNA – biochemical, fluorescence polarization, LOPAC1280 library, primary screen (AID 687035; in the data active = inhibition above about 37%); settings: Purified HCV NS3 helicase, Cy5-dT15 ssDNA binding fluorescence polarization; stronger effect = higher value; concentration not given here
[21] = compounds altering Cy5-DNA-NS3h complex signal – biochemical, LOPAC1280, artefact control for HCV NS3 helicase inhibitor project (AID 687037); settings: Cy5-DNA-NS3h complex fluorescence interference counterscreen
[22] = EMT-state selective cytotoxicity in co-culture – imaging, PC-3E GFP, TEM4-18 mCherry, primary screen (AID 1345086;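 active = compounds killing one labelled cell type while sparing the other, by normalised counts and ratio limits, not self-fluorescent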;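 also: cells exposed to compound for 72 h before imaging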;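 as to red/green cell ratio (normalised): normalised mesenchymal count divided by normalised epithelial count so high means epithelial killing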); settings: PC-3E GFP / TEM4-18 mCherry co-culture, imaging cell counts, at 1 µM
[23] = viability loss in pontine glioma line – cell-based, JHH-DIPG-1, MIPE4.0, CellTiter-Glo, qHTS, dose response (AID 1347062; cut-off not given, nearly all actives have AC50 up to about 27 µM;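 also: cells exposed to compound for two days before readout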); settings: JHH-DIPG-1 viability, CellTiter-Glo ATP luminescence
[24] = viability loss in pontine glioma line – cell-based, SU-DIPG-IV, MIPE4.0, CellTiter-Glo, qHTS, dose response (AID 1347063; cut-off not given, nearly all actives have AC50 up to about 30 µM;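 also: compound exposure lasted 48 hours before the viability readout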); settings: CellTiter-Glo ATP luminescence
[25] = viability loss in pontine glioma line – cell-based, SU-DIPG-XXV, MIPE5.0, CellTiter-Glo, qHTS, dose response (AID 1347065; cut-off not given, nearly all actives have AC50 up to about 26 µM;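 also: cells exposed to compound for 48 hours before ATP readout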); settings: CellTiter-Glo ATP luminescence
[26] = JHH-DIPG-1 glioma cell viability, MIPE5.0 library, CellTiter-Glo luminescence, qHTS (AID 1347067; cut-off not given, nearly all actives have AC50 up to about 26 µM;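 also: cells exposed to compound for 48 hours before readout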); settings: JHH-DIPG-1 glioma viability, CellTiter-Glo ATP luminescence
[27] = growth inhibition of DIPG cells – cell-based, MIPE5.0 library, qHTS (AID 1347068; cut-off not given, nearly all actives have IC50 up to about 30 µM); settings: SU-DIPG-XXV viability
[28] = compounds altering HSF1 focus formation in cells – imaging, Selleck Cancer Library (AID 1347162; in the data active = plate-normalised HSF1 focus index below about 0.46); settings: human cells, HSF1 nuclear foci imaging, at 10 µM; SSMD: measured here: HSF1 foci SSMD mean; cell count: measured here: cell number; plate-normalised HSF1 focus index: stronger effect = lower value
[29] = blockers of cellular phospholipid synthesis – cell-based, LOPAC library, screen 4, primary screen (AID 1347384); settings: animal cells, phospholipid biosynthesis inhibition screen; at 10 µM
[30] = MELAS cybrid and Rieske KO viability enhancers – cell-based, MELAS cybrids, Rieske KO mouse fibroblasts, CellTiter-Glo, primary screen (AID 1508586;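 active = mean z-score across replicates of 1.96 or higher in either the MELAS or the Rieske mutant cell line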;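 also: z relative to plate mean and SD of compound and empty wells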); settings: low glucose
[31] = target: NAD(+) hydrolase SARM1 (Homo sapiens) (UniProt Q6SZW1); assay: blocking NAD cleavage by SARM1 SAM-TIR – cell lysate, NAD-Glo luminescence (AID 1508614;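 active = compound whose remaining NAD level is above about 45 nM, limit read from the data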;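 also: higher remaining NAD means stronger inhibition of SARM1 NADase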); settings: SAM-TIR HEK293T lysate NADase, at 1 µM, stronger effect = higher value
Chain of NAD(+) hydrolase SARM1 (Homo sapiens) (Q6SZW1 whole entry, looked up): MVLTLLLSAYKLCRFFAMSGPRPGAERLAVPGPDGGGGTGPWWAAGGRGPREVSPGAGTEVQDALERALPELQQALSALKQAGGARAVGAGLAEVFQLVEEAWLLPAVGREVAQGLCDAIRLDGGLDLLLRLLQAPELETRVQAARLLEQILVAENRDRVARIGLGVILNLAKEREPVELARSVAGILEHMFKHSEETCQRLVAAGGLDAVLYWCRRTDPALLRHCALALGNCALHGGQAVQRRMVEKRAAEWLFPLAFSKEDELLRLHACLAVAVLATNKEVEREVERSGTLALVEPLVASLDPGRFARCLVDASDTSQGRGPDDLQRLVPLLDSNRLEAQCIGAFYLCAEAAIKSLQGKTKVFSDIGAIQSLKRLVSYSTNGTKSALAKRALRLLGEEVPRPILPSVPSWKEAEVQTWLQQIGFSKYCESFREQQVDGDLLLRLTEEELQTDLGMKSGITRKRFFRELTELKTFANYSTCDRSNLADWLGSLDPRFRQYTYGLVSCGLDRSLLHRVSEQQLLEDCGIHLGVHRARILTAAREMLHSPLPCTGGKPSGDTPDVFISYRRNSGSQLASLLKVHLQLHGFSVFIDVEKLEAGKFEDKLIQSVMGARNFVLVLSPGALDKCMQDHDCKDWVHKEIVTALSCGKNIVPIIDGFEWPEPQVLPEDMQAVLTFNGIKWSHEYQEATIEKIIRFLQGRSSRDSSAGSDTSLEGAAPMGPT

Chain of Protein kinase 7 (PK7), Plasmodium falciparum 3D7 (PF3D7_0213400) (Q7YTF7 1-343): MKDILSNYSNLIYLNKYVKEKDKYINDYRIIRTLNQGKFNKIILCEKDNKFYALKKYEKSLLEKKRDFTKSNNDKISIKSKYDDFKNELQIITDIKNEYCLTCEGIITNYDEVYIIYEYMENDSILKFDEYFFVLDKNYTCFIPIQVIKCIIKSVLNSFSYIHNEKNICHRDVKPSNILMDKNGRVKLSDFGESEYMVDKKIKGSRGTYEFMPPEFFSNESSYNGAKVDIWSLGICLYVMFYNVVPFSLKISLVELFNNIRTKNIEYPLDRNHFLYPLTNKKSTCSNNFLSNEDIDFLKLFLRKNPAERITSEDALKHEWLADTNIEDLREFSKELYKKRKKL
Chain of Plasmodium falciparum protein kinase 6 (PK6, PF3D7_1337100) (Q8IDW1 1-305): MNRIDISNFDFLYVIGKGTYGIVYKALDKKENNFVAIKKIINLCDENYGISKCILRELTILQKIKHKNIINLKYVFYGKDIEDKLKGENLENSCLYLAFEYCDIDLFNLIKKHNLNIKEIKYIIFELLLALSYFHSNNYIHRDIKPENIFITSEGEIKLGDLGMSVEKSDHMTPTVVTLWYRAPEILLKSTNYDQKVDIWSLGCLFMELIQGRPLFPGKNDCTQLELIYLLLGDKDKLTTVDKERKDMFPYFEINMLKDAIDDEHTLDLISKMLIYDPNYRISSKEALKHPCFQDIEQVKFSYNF
Chain of L-lactate dehydrogenase (Plasmodium falciparum (isolate CDC / Honduras)) (Q27743 whole entry, looked up): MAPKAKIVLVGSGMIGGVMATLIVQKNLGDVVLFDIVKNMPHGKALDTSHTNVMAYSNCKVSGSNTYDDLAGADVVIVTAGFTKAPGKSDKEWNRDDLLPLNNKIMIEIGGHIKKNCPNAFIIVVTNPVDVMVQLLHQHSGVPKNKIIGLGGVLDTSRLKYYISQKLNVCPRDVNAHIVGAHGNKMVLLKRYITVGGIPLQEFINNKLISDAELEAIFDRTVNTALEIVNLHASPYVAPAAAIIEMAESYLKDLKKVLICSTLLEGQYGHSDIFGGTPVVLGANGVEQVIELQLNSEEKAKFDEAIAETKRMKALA
Chain of Calcium-dependent protein kinase 1 (Plasmodium falciparum (isolate 3D7)) (P62344 whole entry, looked up): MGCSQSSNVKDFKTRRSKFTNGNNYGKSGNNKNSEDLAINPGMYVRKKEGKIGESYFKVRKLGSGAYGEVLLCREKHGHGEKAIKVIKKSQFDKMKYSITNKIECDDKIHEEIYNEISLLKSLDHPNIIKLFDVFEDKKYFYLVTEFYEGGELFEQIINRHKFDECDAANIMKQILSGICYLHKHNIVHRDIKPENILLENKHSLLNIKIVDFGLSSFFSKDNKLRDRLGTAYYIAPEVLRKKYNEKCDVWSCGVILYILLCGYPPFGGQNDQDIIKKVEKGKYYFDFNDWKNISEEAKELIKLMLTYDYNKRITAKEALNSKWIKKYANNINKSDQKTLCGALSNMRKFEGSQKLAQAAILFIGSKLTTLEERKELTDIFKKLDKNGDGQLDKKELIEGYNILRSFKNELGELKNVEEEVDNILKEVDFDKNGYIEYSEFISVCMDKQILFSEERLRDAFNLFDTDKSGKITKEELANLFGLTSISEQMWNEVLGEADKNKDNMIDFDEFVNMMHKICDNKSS
Chain of Calcium-dependent protein kinase 4 (Plasmodium falciparum (isolate 3D7)) (Q8IBS5 whole entry, looked up): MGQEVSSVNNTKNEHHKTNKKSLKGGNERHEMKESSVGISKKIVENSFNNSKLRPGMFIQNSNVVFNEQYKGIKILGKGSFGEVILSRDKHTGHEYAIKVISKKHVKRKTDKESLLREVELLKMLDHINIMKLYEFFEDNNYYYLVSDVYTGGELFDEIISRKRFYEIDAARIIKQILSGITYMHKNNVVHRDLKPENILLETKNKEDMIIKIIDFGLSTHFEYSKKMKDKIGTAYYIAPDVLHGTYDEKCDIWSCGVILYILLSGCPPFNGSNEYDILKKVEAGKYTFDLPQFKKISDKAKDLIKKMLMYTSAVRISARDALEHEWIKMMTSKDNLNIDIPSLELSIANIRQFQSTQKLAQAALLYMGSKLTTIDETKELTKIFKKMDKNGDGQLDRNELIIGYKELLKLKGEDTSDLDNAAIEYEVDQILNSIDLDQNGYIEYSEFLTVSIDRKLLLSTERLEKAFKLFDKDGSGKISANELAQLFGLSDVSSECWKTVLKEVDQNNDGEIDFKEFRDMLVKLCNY
Chain of Calcium-activated potassium channel subunit alpha-1 (Homo sapiens) + Leucine-rich repeat-containing protein 26 (Homo sapiens) (Q2I0M4 whole entry, looked up, one chain of several): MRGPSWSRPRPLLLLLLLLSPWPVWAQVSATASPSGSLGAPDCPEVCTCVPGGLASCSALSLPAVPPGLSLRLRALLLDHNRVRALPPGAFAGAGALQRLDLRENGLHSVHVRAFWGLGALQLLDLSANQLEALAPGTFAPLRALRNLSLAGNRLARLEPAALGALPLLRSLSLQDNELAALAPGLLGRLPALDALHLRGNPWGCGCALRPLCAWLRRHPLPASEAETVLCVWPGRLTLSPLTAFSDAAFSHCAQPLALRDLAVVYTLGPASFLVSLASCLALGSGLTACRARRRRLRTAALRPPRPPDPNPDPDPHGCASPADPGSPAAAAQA

CS(=O)(=O)Nc1ccc(Cc2noc(-c3ccc4[nH]cc(CCN)c4c3)n2)cc1
2.28 and 0.865: fold change ([9]; measured here: relative caspase fold change +Dox/-Dox)
active: fluorescence ratio [2] 0.59 | inhibition [4] 36.6% | fluorescence ratio [5] 0.8
9380 and 8560: cell count ([9]; measured here: total cells with miR-34 induction, stronger effect = lower value)
10500 and 9520: cell count ([9]; measured here: total cells without miR-34 induction)
68.7%: viability [1]
0.895 (inactive) and 2.6 (active): z-score [10]
inactive: parasite load remaining [1] 62% | inhibition [3] 3.28% | z-score [6] 1.81 | mean signal [7] 254 | remaining activity [8] 103% | fold change ([9]; stronger effect = lower value) 0.897 | fold change ([9]; stronger effect = lower value, cell number ratio, induced over uninduced) 0.9 | log fold change Tl+ flux (F380Y) -0.0227 | log fold change Tl+ flux (F380Y/beta1) 0.0172 | log fold change Tl+ flux (F380Y/beta2Delta) -0.088 | log fold change Tl+ flux (F380Y/beta4) -0.0117 | log fold change Tl+ flux [11] -0.0241 | log fold change Tl+ flux (R275C) -0.054 | log fold change Tl+ flux (R275C/beta1) 0.0159 | log fold change Tl+ flux (R275C/beta2Delta) -0.0492 | log fold change Tl+ flux (R275C/beta4) 0.0477 | log fold change Tl+ flux (R275C/Slo1WT/beta2) 0.0125

CS(=O)(=O)Nc1ccc2[nH]cc(C3CCN(CC4CCC(NC(=O)/C=C/c5ccc(Cl)c(Cl)c5)CC4)CC3)c2c1 (stereo not given)
active: growth inhibition [12] 86% | growth inhibition [15] 100%
inactive: inhibition [13] 22% | inhibition [14] -3% | outcome [16] | outcome [17] | outcome [18] | outcome [19]

C/C=C1\CN2CC[C@H]1C[C@@H]2[C@@H](O)c1ccnc2ccc(O)cc12
inactive: growth inhibition [12] -1% | inhibition [13] -10% | inhibition [14] -4% | outcome [16] | outcome [17] | outcome [18] | outcome [19]
active: growth inhibition [15] 98%

Cc1[nH]c2ccc(O)cc2c1C1CCN(CC2CCC(NC(=O)/C=C/c3c(Cl)cccc3Cl)CC2)CC1 (stereo not given)
inactive: inhibition [13] 25% | inhibition [14] -3% | outcome [16] | outcome [17] | outcome [18] | outcome [19]
active: growth inhibition [12] 93% | growth inhibition [15] 103%

CC(O)(CS(=O)(=O)c1ccc(F)cc1)C(=O)Nc1ccc(C#N)c(C(F)(F)F)c1 (stereo not given)
7580: cell count [28]
inactive: parasite load remaining [1] 85.6% and 26.5% | inhibition [20] 0% | fluorescence ratio (interference) [21] 1 | fluorescence ratio [2] 1 | inhibition [3] 0.4% | inhibition [4] -0.87% | fluorescence ratio [5] 0.95 | z-score [6] 0.117 | mean signal [7] 225 | red/green cell ratio (normalised) ([22]; actives lie on both sides) 1.31 | outcome [25] | outcome [26] | outcome [27] | plate-normalised HSF1 focus index [28] 1.1 | outcome [29] | z-score ([30]; MELAS cybrid survival, CellTiter-Glo 48 h, stronger effect = higher value) -0.358 and -0.11 and 0.746 | remaining NAD [31] 10 nM | z-score [10] -0.24 and -0.44 and 0.235 | log fold change Tl+ flux (F380Y) -0.0003 | log fold change Tl+ flux (F380Y/beta1) 0.0749 | log fold change Tl+ flux (F380Y/beta2Delta) -0.0358 | log fold change Tl+ flux (F380Y/beta4) -0.0644 | log fold change Tl+ flux [11] 0.0529 | log fold change Tl+ flux (R275C) -0.0123 | log fold change Tl+ flux (R275C/beta4) 0.0752 | log fold change Tl+ flux (R275C/Slo1WT/beta2) -0.00212
0.64: normalised cell number ([22]; measured here: epithelial PC-3E GFP cell survival)
active: AC50 [23] 9.35 µM | AC50 [24] 13.2 µM | log fold change Tl+ flux (R275C/beta1) 0.266 | log fold change Tl+ flux (R275C/beta2Delta) 0.179
0.621 and -0.29 and 0.356: z-score ([30]; Rieske KO mouse fibroblast survival, CellTiter-Glo 72 h)
71.8% and 108%: viability [1]
0.84: normalised cell number ([22]; measured here: mesenchymal TEM4-18 mCherry cell survival)
2.85: SSMD [28]
